Experimental data published in PubChem BioAssay AID1508622 (National Center for Advancing Translational Sciences (NCATS), 2021).
Calls of active or inactive are those of the source. Entries that show only a call come without a potency. Calls follow the shape of the dose curve; as a rule, active = well fitted activation curve with a large enough effect; inconclusive = small, poorly fitted or top-dose-only effect; inactive = no such curve, though single readings can be large or run the other way.

Experiment: Confirmatory qHTS for Identification of Small Molecule Activators of Huntingtin-Antisense Promoter Activity
Summary of the method: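 2,500 luciferase reporter HEK293 cells/well; 24 h culture; cpds up to 57.5 uM final, PTC124 50 uM ctrl; 24 h, 37C; Dual-Glo FLuc reagent, 10 min RT; lum. Norm.: vehicle 0%, zero RLU -100%.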

SMILES | Potency
COc1cc(C[C@@H](CO)[C@H](CO)Cc2ccc(O)c(OC)c2)ccc1O | inactive
CCn1c(SCc2ccc(F)cc2Cl)nc(=O)c2c(C(=O)OC)cc(C3CC3)nc21 | inactive
Cc1cc(C)cc(OCCn2c(C3CC(=O)N(c4ccccc4Cl)C3)nc3ccccc32)c1 (configuration not stated) | inactive
CCSc1ncc(Cl)c(C(=O)Nc2ccc(S(=O)(=O)N3CCCCC3)cc2)n1 | inactive
COc1ccc(NC(=O)Cn2c(SCc3ccc(F)cc3)nc3cccnc32)cc1OC | inactive
C#CCOc1ccc(-c2nnc(Nc3cccc(C)c3)c3ccccc23)cc1 | inactive
CC1=C(C(=O)OC2CCCC2)C(c2ccccc2Cl)CC(=O)N1 (configuration not stated) | inactive
Cc1ccc(Cn2cc(/C=C(/C#N)C(=O)Nc3cccc(Cl)c3)c3ccccc32)cc1 | inactive
Cc1ccc(Cl)cc1-n1ncc2c(N3CCC(C)CC3)ncnc21 | inactive
O=C(CSc1nc(-c2ccc(F)cc2)[nH]c1-c1ccc(F)cc1)Nc1ccc2c(c1)OCCO2 | inactive
CCOc1ccc(C(=O)Nc2ccc(S(=O)(=O)N3CCCCC3c3cccnc3)cc2)cc1 (configuration not stated) | inactive
Cc1cc(NC(=O)c2cc(Cl)ccc2Cl)ccc1-c1cc2ccccc2oc1=O | inactive
CCOc1ccc(C(=O)N(Cc2cc(OC)c(OC)c(OC)c2)c2ccccn2)cc1 | inactive
COc1ccc(C(=O)Nc2nc(-c3nnn(-c4ccc(F)cc4F)c3C)ns2)cc1 | inactive
COc1ccccc1N1CCN(C(CNC(=O)C(=O)NCc2ccc(C)cc2)c2cccnc2)CC1 (configuration not stated) | inactive
COc1ccc(N2CCN(CCCNC(=O)c3c(C)nn(-c4ccc(F)cc4)c3-n3cccc3)CC2)cc1 | inactive
COc1ccc(CCNc2nc3c(c(=O)n(C)c(=O)n3C)n2Cc2ccc(F)cc2)cc1OC | inactive
O=C(Nc1ccc(OC(F)(F)F)cc1)C(NS(=O)(=O)c1cccc2nsnc12)c1ccccc1 (configuration not stated) | inactive
Cc1nc2cccnc2n1-c1cccc(C(=O)NCc2ccc(OC(C)C)cc2)c1 | inactive
CCc1ccc(NC(=O)C2CCCN2S(=O)(=O)c2ccc3c(c2)CCCC(=O)N3)cc1 (configuration not stated) | inactive
CCc1ccccc1-n1nnc(-c2nsc(NC(=O)c3ccc(C)c(C)c3)n2)c1C | inactive
COCCN1C(=O)c2[nH]nc(-c3ccccc3O)c2C1c1ccc(OCc2ccccc2)c(OC)c1 (configuration not stated) | inactive
